# Assay results: the supplement of paper PMC4022240
# ± gives the standard deviation.
# T1: HaloTag-ATRX ADD domain (163-292)
# T1 chain: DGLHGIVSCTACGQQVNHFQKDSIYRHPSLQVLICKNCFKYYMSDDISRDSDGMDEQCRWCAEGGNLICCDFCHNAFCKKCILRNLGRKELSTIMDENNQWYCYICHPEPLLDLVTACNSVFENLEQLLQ
# B1: H3 1-13 A R T Kac Q T A R Kac S T G G (peptide)
# chain: ARTKQTARKSTGG
# B2: H2B 17-29 A V T K A Q K K D G Kac K R (peptide)
# chain: AVTKAQKKDGKKR
# B3: H3 1-13 A R T Kac Q T A R K S T G G (peptide)
# chain: ARTKQTARKSTGG
# B4: H3 1-13 A R T Kac Q Tph A R K S T G G (peptide)
# chain: ARTKQTARKSTGG
# B5: H3 1-13 A R T Kac Q T A R Kme2 S T G G (peptide)
# chain: ARTKQTARKSTGG
# Tests used:
# Assay in all cases: peptide microarray binding signal (635 nm), min-max normalized on array (fraction of array maximum); higher = stronger binding
# [1] = target: T1, HaloTag-ATRX ADD domain (163-292)
# Method: (§1)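 Histone 13-mer peptides were synthesized as cellulose conjugates with a C-terminal 20-atom PEG linker and printed in triplicate on nitrocellulose. The sequence given is the unmodified backbone; PTMs (Kme1/2/3, Kac, Sph/Tph, Rme/Rme2a/Rme2s, Rcit) are listed in the label and the 'peptide modifications' condition. Slides were probed at 4 °C for 1 h with biotin-labelled (HQ)5-HaloTag reader fusions (ATRX-ADD, ING2-PHD) then streptavidin-Alexa647, or with rabbit histone antibodies then anti-rabbit Alexa647. The mean 635 nm signal of the triplicate spots was scaled 0-1 between the lowest and highest values on each array.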
# [2] = target: HaloTag-ING2 PHD (mouse Ing2 200-280)
# Method: as §1
# [3] = target: anti-H3K4me3 antibody ab8580
# Method: as §1
# [4] = target: anti-H3K9me3 antibody ab8898
# Method: as §1
# [5] = peptide region: H3 1-13, peptide modifications: H3K4ac H3K9ac, binder concentration: 1:2,000 dilution
# [6] = peptide region: H3 1-13, peptide modifications: H3K4ac H3K9ac, binder concentration: 1:10,000 dilution
# [7] = peptide region: H2B 17-29, peptide modifications: H2BK27ac, binder concentration: 1:2,000 dilution
# [8] = peptide region: H2B 17-29, peptide modifications: H2BK27ac, binder concentration: 1:10,000 dilution
# [9] = peptide region: H3 1-13, peptide modifications: H3K4ac, binder concentration: 1:2,000 dilution
# [10] = peptide region: H3 1-13, peptide modifications: H3K4ac, binder concentration: 1:10,000 dilution
# [11] = peptide region: H3 1-13, peptide modifications: H3K4ac H3T6ph, binder concentration: 1:2,000 dilution
# [12] = peptide region: H3 1-13, peptide modifications: H3K4ac H3T6ph, binder concentration: 1:10,000 dilution
# [13] = peptide region: H3 1-13, peptide modifications: H3K4ac H3K9me2, binder concentration: 1:2,000 dilution
# [14] = peptide region: H3 1-13, peptide modifications: H3K4ac H3K9me2, binder concentration: 1:10,000 dilution
binder,measurement,setting,value
B1,peptide microarray binding signal,"[1]; peptide region: H3 1-13, peptide modifications: H3K4ac H3K9ac, binder concentration: 50 nM",0.0941 ± 0.064
same,peptide microarray binding signal,"[1]; peptide region: H3 1-13, peptide modifications: H3K4ac H3K9ac, binder concentration: 500 nM",0.0794 ± 0.02
same,peptide microarray binding signal,"[2]; peptide region: H3 1-13, peptide modifications: H3K4ac H3K9ac, binder concentration: 10 nM",0.0863 ± 0.014
same,peptide microarray binding signal,"[2]; peptide region: H3 1-13, peptide modifications: H3K4ac H3K9ac, binder concentration: 100 nM",0.099 ± 0.0066
same,peptide microarray binding signal,[3]; [5],0.047 ± 0.0095
same,peptide microarray binding signal,[3]; [6],0.139 ± 0.057
same,peptide microarray binding signal,[4]; [5],0.102 ± 0.0083
same,peptide microarray binding signal,[4]; [6],0.123 ± 0.018
B2,peptide microarray binding signal,"[1]; peptide region: H2B 17-29, peptide modifications: H2BK27ac, binder concentration: 50 nM",0.00248 ± 9e-05
same,peptide microarray binding signal,"[1]; peptide region: H2B 17-29, peptide modifications: H2BK27ac, binder concentration: 500 nM",0.00624 ± 0.00045
same,peptide microarray binding signal,"[2]; peptide region: H2B 17-29, peptide modifications: H2BK27ac, binder concentration: 10 nM",0.00185 ± 3.3e-05
same,peptide microarray binding signal,"[2]; peptide region: H2B 17-29, peptide modifications: H2BK27ac, binder concentration: 100 nM",0.00149 ± 4.1e-05
same,peptide microarray binding signal,[3]; [7],0.00126 ± 4.4e-05
same,peptide microarray binding signal,[3]; [8],0.000913 ± 1.6e-05
same,peptide microarray binding signal,[4]; [7],0.000302 ± 3.1e-06
same,peptide microarray binding signal,[4]; [8],0.000404 ± 4.4e-06
B3,peptide microarray binding signal,"[1]; peptide region: H3 1-13, peptide modifications: H3K4ac, binder concentration: 50 nM",0.0102 ± 0.00024
same,peptide microarray binding signal,"[1]; peptide region: H3 1-13, peptide modifications: H3K4ac, binder concentration: 500 nM",0.0281 ± 0.0023
same,peptide microarray binding signal,"[2]; peptide region: H3 1-13, peptide modifications: H3K4ac, binder concentration: 10 nM",0.214 ± 0.045
same,peptide microarray binding signal,"[2]; peptide region: H3 1-13, peptide modifications: H3K4ac, binder concentration: 100 nM",0.0856 ± 0.085
same,peptide microarray binding signal,[3]; [9],0.00445 ± 0.0025
same,peptide microarray binding signal,[3]; [10],0.00188 ± 0.00011
same,peptide microarray binding signal,[4]; [9],0.00439 ± 0.00098
same,peptide microarray binding signal,[4]; [10],0.0019 ± 0.00014
B4,peptide microarray binding signal,"[1]; peptide region: H3 1-13, peptide modifications: H3K4ac H3T6ph, binder concentration: 50 nM",0.00693 ± 0.00026
same,peptide microarray binding signal,"[1]; peptide region: H3 1-13, peptide modifications: H3K4ac H3T6ph, binder concentration: 500 nM",0.0116 ± 0.0014
same,peptide microarray binding signal,"[2]; peptide region: H3 1-13, peptide modifications: H3K4ac H3T6ph, binder concentration: 10 nM",0.0574 ± 0.0059
same,peptide microarray binding signal,"[2]; peptide region: H3 1-13, peptide modifications: H3K4ac H3T6ph, binder concentration: 100 nM",0.0396 ± 0.0055
same,peptide microarray binding signal,[3]; [11],0.00242 ± 0.00029
same,peptide microarray binding signal,[3]; [12],0.00417 ± 0.00026
same,peptide microarray binding signal,[4]; [11],0.0013 ± 0.00014
same,peptide microarray binding signal,[4]; [12],0.000923 ± 9.6e-06
B5,peptide microarray binding signal,"[1]; peptide region: H3 1-13, peptide modifications: H3K4ac H3K9me2, binder concentration: 50 nM",0.00875 ± 0.0011
same,peptide microarray binding signal,"[1]; peptide region: H3 1-13, peptide modifications: H3K4ac H3K9me2, binder concentration: 500 nM",0.0157 ± 0.0031
same,peptide microarray binding signal,"[2]; peptide region: H3 1-13, peptide modifications: H3K4ac H3K9me2, binder concentration: 10 nM",0.0771 ± 0.0077
same,peptide microarray binding signal,"[2]; peptide region: H3 1-13, peptide modifications: H3K4ac H3K9me2, binder concentration: 100 nM",0.0944 ± 0.0071
same,peptide microarray binding signal,[3]; [13],0.00689 ± 0.0014
same,peptide microarray binding signal,[3]; [14],0.00702 ± 0.001
same,peptide microarray binding signal,[4]; [13],0.00331 ± 0.0003
same,peptide microarray binding signal,[4]; [14],0.00455 ± 0.00089
